Measured values published in PubChem BioAssay AID2283149 (EPA ToxCast).
Results filed as inconclusive are left out. The source made the active and inactive calls. How the source made its calls: active means hit-call score of the fitted dose curve at least 0.9, where 1 is the maximum; inconclusive means response in the unintended direction; inactive means score below 0.9.

What follows are molecules tested against human Casein Kinase 1-alpha (CK1a), CSNK1A1 (gene 1452) (UniProt P48729) (assay: NVS_ENZ_hCK1a: NovaScreen (NVS) Enzymatic Assay for human Casein Kinase 1-alpha (CK1a)).
human Casein Kinase 1-alpha (CK1a), CSNK1A1 (gene 1452), sequence (P48729 whole entry, looked up): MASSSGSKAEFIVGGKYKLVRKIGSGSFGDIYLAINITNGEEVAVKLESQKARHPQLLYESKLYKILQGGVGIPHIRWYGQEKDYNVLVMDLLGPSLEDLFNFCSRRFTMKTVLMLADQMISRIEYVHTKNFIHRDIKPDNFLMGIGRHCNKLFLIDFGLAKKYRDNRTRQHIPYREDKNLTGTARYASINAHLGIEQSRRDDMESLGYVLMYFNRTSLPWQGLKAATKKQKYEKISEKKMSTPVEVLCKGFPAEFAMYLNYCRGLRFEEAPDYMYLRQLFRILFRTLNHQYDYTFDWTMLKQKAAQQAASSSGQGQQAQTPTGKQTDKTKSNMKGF
Procedure: NVS_ENZ_hCK1a is a biochemical, single-readout assay that uses extracted gene-proteins in a cell-free assay. Measurements were taken 1 hour after chemical dosing in a 384-well plate.NVS_ENZ_hCK1a is one of one assay component(s) measured or calculated from the NVS_ENZ_hCK1a assay. It is designed to make measurements of enzyme activity, a form of enzyme reporter, as detected with fluorescence intensity signals by Fluorescence and electrophoretic mobility shift technology.Data from the assay component NVS_ENZ_hCK1a was analyzed into 1 assay endpoint. This assay endpoint, NVS_ENZ_hCK1a, was analyzed in the positive analysis fitting direction relative to DMSO as the negative control and baseline of activity. Using a type of enzyme reporter, loss-of-signal activity can be used to understand changes in the enzymatic activity as they relate to the gene CSNK1A1. Furthermore, this assay endpoint can be referred to as a primary readout, because this assay has produced multiple assay endpoints where this one serves a enzymatic activity function. To generalize the intended target to other relatable targets, this assay endpoint is annotated to the kinase intended target family, where the subfamily is serine/threonine kinase.
Binding assays used specific radioligands (tritiated, iodinated) with non-radioactive competitive displacement ligands in agonist or antagonist protocols (as indicated) and various reference compounds and inhibitors to titrate specific binding to receptors and transporters. Most enzyme assays (CYPs, kinases, phosphatases, proteases, HDACs) used recombinant protein and specific substrates (fluorescence mostly, some colorimetric and radioactive) and inhibitors, followed by a biochemical separation of substrate and product. All assays for the biochemical HTS were initially run in duplicate at a single concentration (10 uM for CYP450 assays and 25 uM for all others). Assay-chemical combinations meeting a pre-defined threshold (e.g., 30% inhibition and other criteria defined below) were then run in singleton concentration-response format with maximum concentration of 20 uM for CYPs and 50 uM for all others. Each assay was run with positive and negative controls, and concurrent controls on every plate. The follow-up (secondary) screen tested active chemical-pairs in concentration series, as well as a few additional assays not tested in the primary screen, some selected negative inactives, and several cases re-run in the concentration series for confirmatory purposes.
With `S=C(S)NCCNC(=S)S.[Mn+2].[S-]C([S-])=NCCN=C([S-])[S-].[Zn+2]` the AC50 was 9.19 µM (active).
In the case of `O=S(=O)(O)C(F)(F)C(F)(F)C(F)(F)C(F)(F)C(F)(F)C(F)(F)C(F)(F)C(F)(F)F`, the AC50 is reported as 21.1 µM (active).
`S=C([S-])NCCNC(=S)[S-].[Mn+2]` was tested, and the AC50 was 19.4 µM (active).
For `CO/C=C(/C(=O)OC)c1ccccc1Oc1cc(Oc2ccccc2C#N)ncn1`, the outcome was “inactive”.
For `N#CSCSC#N`, the outcome was “inactive”.
`O=C(Nc1ccc([N+](=O)[O-])cc1Cl)c1cc(Cl)ccc1O` was tested, and the outcome was “inactive”.
`O=C(O)C1(C(=O)Nc2ccc(Cl)cc2Cl)CC1` was tested, and the AC50 was 8.67 µM (active).
`CN(C)[C@@H]1C(=O)C(C(N)=O)=C(O)[C@@]2(O)C(=O)C3=C(O)c4c(O)cccc4[C@@](C)(O)[C@H]3[C@H](O)[C@@H]12` was tested, and the AC50 was 36.4 µM (active).
For `Nc1nc(N)nc(NC2CC2)n1`, the outcome was “inactive”.
